# Measured values as given in the supplement of paper PMC10037445.
# Whole data set: some 2,900 compounds, median “NF-kB SEAP reporter activity, fold change vs agonist alone” near 0.99, cut for the highest 2% near 2.6. What follows is part of a selection rich in the highest values, with near analogues and random picks from the rest.
# Assays:
# RAW-Dual [1] = test: NF-kB SEAP reporter activity, fold change vs agonist alone; cytotoxicity flag (confluency mask): not cytotoxic; higher = enhanced NF-kB activity
# Procedure, shortened: (§1)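 Library stock was pin-tooled at 50 nL into 384-well plates of RAW-Dual macrophages (50,000 cells/well, DMEM), followed 1 h later by a PRR agonist, and the cells were kept at 37 °C, 5% CO2. Supernatant collected after 20 hours was read for IRF by QuantiLuc luminescence and for NF-κB by QuantiBlue absorbance at 620 nm. Reporter activity is fold change over agonist-alone wells, and a well counted as cytotoxic when its IncuCyte confluency was below 70% of agonist controls in both mask sets.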
# RAW-Dual [2] = test: NF-kB SEAP reporter activity, fold change vs agonist alone; higher = enhanced NF-kB activity; details: library stock concentration (final ~1000-fold dilution): 10 mM
# Procedure, shortened: as §1
# RAW-Dual [3] = test: NF-kB SEAP reporter activity, fold change vs agonist alone; cytotoxicity flag (confluency mask): cytotoxic (confluency <70% of control); higher = enhanced NF-kB activity
# Procedure, shortened: as §1
# [4] = agonist: ODN 1826 (TLR9) 0.5 ug/mL
# [5] = agonist: Pam2CSK4 (TLR2/6) 0.1 ug/mL
# [6] = agonist: Pam3CSK4 (TLR2/1) 0.1 ug/mL
# [7] = cytotoxicity flag (confluency mask): not cytotoxic, agonist: Imiquimod (TLR7) […]
# [8] = cytotoxicity flag (confluency mask): not cytotoxic, agonist: MPLA (TLR4) […]
smiles,measurement,setting,value
O=C(CCNNC(=O)c1ccncc1)NCc1ccccc1 (library stock concentration (final ~1000-fold dilution): 10 mM),NF-kB SEAP reporter activity,RAW-Dual [1]; agonist: LPS (TLR4) 0.1 ug/mL,0.997
same,NF-kB SEAP reporter activity,RAW-Dual [1]; [4],1.03
same,NF-kB SEAP reporter activity,RAW-Dual [1]; [5],0.962
same,NF-kB SEAP reporter activity,RAW-Dual [1]; [6],0.955
CCCCNNC(=O)c1ccc(Br)cc1 (library stock concentration (final ~1000-fold dilution): 10 mM),NF-kB SEAP reporter activity,RAW-Dual [1]; agonist: LPS (TLR4) 0.1 ug/mL,3.15
same,NF-kB SEAP reporter activity,RAW-Dual [1]; [4],2.18
same,NF-kB SEAP reporter activity,RAW-Dual [1]; [5],0.64
same,NF-kB SEAP reporter activity,RAW-Dual [1]; [6],0.656
O=C(CCNNC(=O)c1ccncc1)NCc1ccccc1,NF-kB SEAP reporter activity,RAW-Dual [2]; [7],0.939
same,NF-kB SEAP reporter activity,RAW-Dual [2]; [8],1
CS(=O)(=O)n1cc2c(n1)CN(C1COC(c3cc(F)ccc3F)C(N)C1)C2 (stereo not given) (library stock concentration (final ~1000-fold dilution): 10 mM),NF-kB SEAP reporter activity,RAW-Dual [1]; agonist: LPS (TLR4) 0.1 ug/mL,1.1
same,NF-kB SEAP reporter activity,RAW-Dual [1]; [4],0.91
same,NF-kB SEAP reporter activity,RAW-Dual [1]; [5],1
same,NF-kB SEAP reporter activity,RAW-Dual [1]; [6],0.974
CS(=O)(=O)n1cc2c(n1)CN(C1COC(c3cc(F)ccc3F)C(N)C1)C2 (stereo not given),NF-kB SEAP reporter activity,RAW-Dual [2]; [7],0.931
same,NF-kB SEAP reporter activity,RAW-Dual [2]; [8],1.03
O=C(Cc1ccc(-c2ccc(OCCN3CCOCC3)cc2)cn1)NCc1ccccc1,NF-kB SEAP reporter activity,RAW-Dual [2]; [7],2.63
same,NF-kB SEAP reporter activity,RAW-Dual [2]; [8],2.26
Cc1ccc(-n2nc(C(C)(C)C)cc2NC(=O)Nc2ccc(OCCN3CCOCC3)c3ccccc23)cc1 (library stock concentration (final ~1000-fold dilution): 10 mM),NF-kB SEAP reporter activity,RAW-Dual [1]; agonist: LPS (TLR4) 0.1 ug/mL,0.477
same,NF-kB SEAP reporter activity,RAW-Dual [1]; [4],0.449
same,NF-kB SEAP reporter activity,RAW-Dual [1]; [5],0.129
same,NF-kB SEAP reporter activity,RAW-Dual [1]; [6],0.226
Cc1ccc(-n2nc(C(C)(C)C)cc2NC(=O)Nc2ccc(OCCN3CCOCC3)c3ccccc23)cc1,NF-kB SEAP reporter activity,RAW-Dual [2]; [7],0.455
same,NF-kB SEAP reporter activity,RAW-Dual [2]; [8],0.804
O=C(NCCN1CCOCC1)c1ccc(Cl)cc1 (library stock concentration (final ~1000-fold dilution): 10 mM),NF-kB SEAP reporter activity,RAW-Dual [1]; agonist: LPS (TLR4) 0.1 ug/mL,1.32
same,NF-kB SEAP reporter activity,RAW-Dual [1]; [4],1.86
same,NF-kB SEAP reporter activity,RAW-Dual [1]; [5],1.18
same,NF-kB SEAP reporter activity,RAW-Dual [1]; [6],1.17
O=C(Cc1ccc(-c2ccc(OCCN3CCOCC3)cc2)cn1)NCc1ccccc1 (library stock concentration (final ~1000-fold dilution): 10 mM),NF-kB SEAP reporter activity,RAW-Dual [1]; agonist: LPS (TLR4) 0.1 ug/mL,4.55
same,NF-kB SEAP reporter activity,RAW-Dual [1]; [4],3.36
same,NF-kB SEAP reporter activity,RAW-Dual [1]; [5],2
same,NF-kB SEAP reporter activity,RAW-Dual [1]; [6],2.39
O=C(NCCN1CCOCC1)c1ccc(Cl)cc1,NF-kB SEAP reporter activity,RAW-Dual [2]; [7],1.74
same,NF-kB SEAP reporter activity,RAW-Dual [2]; [8],1.82
C=CC(=O)N1CC(Nc2ncnc3[nH]ccc23)CCC1C (stereo not given) (library stock concentration (final ~1000-fold dilution): 10 mM),NF-kB SEAP reporter activity,RAW-Dual [1]; agonist: LPS (TLR4) 0.1 ug/mL,0.655
same,NF-kB SEAP reporter activity,RAW-Dual [1]; [4],0.682
same,NF-kB SEAP reporter activity,RAW-Dual [1]; [5],0.56
same,NF-kB SEAP reporter activity,RAW-Dual [1]; [6],0.738
C=CC(=O)N1CC(Nc2ncnc3[nH]ccc23)CCC1C (stereo not given),NF-kB SEAP reporter activity,RAW-Dual [2]; [7],0.572
same,NF-kB SEAP reporter activity,RAW-Dual [2]; [8],0.785
CNCCC(Oc1cccc2ccccc12)c1cccs1 (stereo not given),NF-kB SEAP reporter activity,"RAW-Dual [2]; cytotoxicity flag (confluency mask): cytotoxic (confluency <70% of control), agonist: MPLA (TLR4) […]",1.98
CNCCC(Oc1cccc2ccccc12)c1cccs1 (stereo not given) (library stock concentration (final ~1000-fold dilution): 10 mM),NF-kB SEAP reporter activity,RAW-Dual [3]; agonist: LPS (TLR4) 0.1 ug/mL,1.1
same,NF-kB SEAP reporter activity,RAW-Dual [3]; [4],0.191
same,NF-kB SEAP reporter activity,RAW-Dual [3]; [5],0.797
same,NF-kB SEAP reporter activity,RAW-Dual [3]; [6],0.525
OCC1OC(c2ccc(Cl)c(Cc3ccc(OC4CCOC4)cc3)c2)C(O)C(O)C1O (stereo not given),NF-kB SEAP reporter activity,RAW-Dual [2]; [7],0.973
same,NF-kB SEAP reporter activity,RAW-Dual [2]; [8],1.06
OCC1OC(c2ccc(Cl)c(Cc3ccc(OC4CCOC4)cc3)c2)C(O)C(O)C1O (stereo not given) (library stock concentration (final ~1000-fold dilution): 10 mM),NF-kB SEAP reporter activity,RAW-Dual [1]; agonist: LPS (TLR4) 0.1 ug/mL,1.12
same,NF-kB SEAP reporter activity,RAW-Dual [1]; [4],1.07
same,NF-kB SEAP reporter activity,RAW-Dual [1]; [5],0.963
same,NF-kB SEAP reporter activity,RAW-Dual [1]; [6],0.983
COc1ccc(CNC(=O)Nc2ncc([N+](=O)[O-])s2)cc1 (library stock concentration (final ~1000-fold dilution): 10 mM),NF-kB SEAP reporter activity,RAW-Dual [1]; agonist: LPS (TLR4) 0.1 ug/mL,2.74
same,NF-kB SEAP reporter activity,RAW-Dual [1]; [4],1.64
same,NF-kB SEAP reporter activity,RAW-Dual [1]; [5],0.864
same,NF-kB SEAP reporter activity,RAW-Dual [1]; [6],1.32
COc1ccc(CNC(=O)Nc2ncc([N+](=O)[O-])s2)cc1,NF-kB SEAP reporter activity,RAW-Dual [2]; [7],1.2
same,NF-kB SEAP reporter activity,RAW-Dual [2]; [8],1.68
O=C(Nc1ncc([N+](=O)[O-])s1)c1ccccc1O,NF-kB SEAP reporter activity,RAW-Dual [2]; [8],0.945
COc1ccc(S(=O)(=O)NCc2ccc(C(=O)NCCc3ccc(Cl)cn3)cc2)cc1,NF-kB SEAP reporter activity,RAW-Dual [2]; [7],0.318
same,NF-kB SEAP reporter activity,RAW-Dual [2]; [8],1.19
O=C(Nc1ncc([N+](=O)[O-])s1)c1ccccc1O (library stock concentration (final ~1000-fold dilution): 10 mM),NF-kB SEAP reporter activity,RAW-Dual [1]; agonist: LPS (TLR4) 0.1 ug/mL,0.954
same,NF-kB SEAP reporter activity,RAW-Dual [1]; [4],1.21
same,NF-kB SEAP reporter activity,RAW-Dual [1]; [5],0.573
same,NF-kB SEAP reporter activity,RAW-Dual [1]; [6],0.684
COc1ccc(S(=O)(=O)NCc2ccc(C(=O)NCCc3ccc(Cl)cn3)cc2)cc1 (library stock concentration (final ~1000-fold dilution): 10 mM),NF-kB SEAP reporter activity,RAW-Dual [1]; agonist: LPS (TLR4) 0.1 ug/mL,1.36
same,NF-kB SEAP reporter activity,RAW-Dual [1]; [4],1.15
same,NF-kB SEAP reporter activity,RAW-Dual [1]; [5],0.849
same,NF-kB SEAP reporter activity,RAW-Dual [1]; [6],1.49
COCCOc1cnc2ccn(C(C)c3nnc4c(F)cc(-c5cnn(C)c5)cn34)c(=O)c2c1 (stereo not given),NF-kB SEAP reporter activity,RAW-Dual [2]; [7],1.01
same,NF-kB SEAP reporter activity,RAW-Dual [2]; [8],1.01
COCCOc1cnc2ccn(C(C)c3nnc4c(F)cc(-c5cnn(C)c5)cn34)c(=O)c2c1 (stereo not given) (library stock concentration (final ~1000-fold dilution): 10 mM),NF-kB SEAP reporter activity,RAW-Dual [1]; agonist: LPS (TLR4) 0.1 ug/mL,1.54
same,NF-kB SEAP reporter activity,RAW-Dual [1]; [4],1.11
same,NF-kB SEAP reporter activity,RAW-Dual [1]; [5],1.11
same,NF-kB SEAP reporter activity,RAW-Dual [1]; [6],1.13
CCCCCCCCCCCCCCCC(=O)OCC(O)C1OC(O)=C(O)C1=O (stereo not given),NF-kB SEAP reporter activity,RAW-Dual [2]; [7],0.898
same,NF-kB SEAP reporter activity,RAW-Dual [2]; [8],1.01
CCCCCCCCCCCCCCCC(=O)OCC(O)C1OC(O)=C(O)C1=O (stereo not given) (library stock concentration (final ~1000-fold dilution): 10 mM),NF-kB SEAP reporter activity,RAW-Dual [1]; agonist: LPS (TLR4) 0.1 ug/mL,1.15
same,NF-kB SEAP reporter activity,RAW-Dual [1]; [4],0.825
same,NF-kB SEAP reporter activity,RAW-Dual [1]; [5],0.949
same,NF-kB SEAP reporter activity,RAW-Dual [1]; [6],0.67
